Reference: PubChem BioAssay AID1159580 (chemical genetic matrix, 2015)
About 2,000 (36%) of roughly 5,500 compounds were called active. Another 18% or so got no clear call; they are omitted. No stated cut-off is given here; in the data, active means normalized growth mostly below about 0.91 (no sharp cut-off); inconclusive means no clear call, values can overlap the other calls; inactive means mostly above about 0.92. This is one part of the list.

Assay: chemical genetic growth profiling, strain panel (AID 1159580);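 further: tested at 20 µM; growth read once vehicle control cultures reached saturation at 30 °C; 1 = growth at the plate median or of vehicle wells; lower values mean less growth of the strain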
Conditions: growth OD

Measured: normalized growth

N[C@H](Cc1cc(I)c(Oc2ccc(O)c(I)c2)c(I)c1)C(=O)O
active: S. cerevisiae deletion strains, locus YNL071W, strain lat1, hits give low values 0.627 | S. cerevisiae deletion strains, locus YNL307C, strain MCK1, hits give low values 0.613 | S. cerevisiae deletion strains, locus YPR163C, strain tif3, hits give low values 0.909
inactive: S. cerevisiae deletion strains, locus YNL128W, strain TEP1, hits give low values 1.01 | S. cerevisiae deletion strains, locus YNL153C, strain GIM3, hits give low values 0.998 | S. cerevisiae deletion strains, locus YNL183C, strain NPR1, hits give low values 0.977 | S. cerevisiae deletion strains, locus YNL209W, strain ssb2, hits give low values 1 | S. cerevisiae deletion strains, locus YNL233W, strain BNI4, hits give low values 0.961 | S. cerevisiae deletion strains, locus YNL248C, strain rpa49, hits give low values 0.986 | S. cerevisiae deletion strains, locus YNL250W, strain rad50, hits give low values 0.988 | S. cerevisiae deletion strains, locus YNL271C, strain bni1, hits give low values 0.989 | S. cerevisiae deletion strains, locus YNL298W, strain CLA4, hits give low values 1 | S. cerevisiae deletion strains, locus YNL322C, strain KRE1 (second series), hits give low values 1.02 | S. cerevisiae deletion strains, locus YNL322C, strain KRE1, hits give low values 1.01 | S. cerevisiae deletion strains, locus YNR049C, strain mso1, hits give low values 0.998 | S. cerevisiae deletion strains, locus YNR052C, strain pop2, hits give low values 0.999 | S. cerevisiae deletion strains, locus YOL006C, strain TOP1, hits give low values 0.942 | S. cerevisiae deletion strains, locus YOL012C, strain htz1 0.841 | S. cerevisiae deletion strains, locus YOL147C, strain pex11, hits give low values 1 | S. cerevisiae deletion strains, locus YOR001W, strain rrp6, hits give low values 1.01 | S. cerevisiae deletion strains, locus YOR061W, strain CKA2, hits give low values 0.994 | S. cerevisiae deletion strains, locus YOR069W, strain VPS5, hits give low values 1 | S. cerevisiae deletion strains, locus YOR070C, strain gyp1, hits give low values 0.992 | S. cerevisiae deletion strains, locus YOR080W, strain dia2, hits give low values 0.987 | S. cerevisiae deletion strains, locus YOR083W, strain WHI5, hits give low values 0.965 | S. cerevisiae deletion strains, locus YOR106W, strain vam3, hits give low values 0.935 | S. cerevisiae deletion strains, locus YOR136W, strain idh2, hits give low values 0.97 | S. cerevisiae deletion strains, locus YOR144C, strain elg1, hits give low values 0.994 | S. cerevisiae deletion strains, locus YOR184W, strain ser1, hits give low values 0.889 | S. cerevisiae deletion strains, locus YOR231W, strain MKK1, hits give low values 1.03 | S. cerevisiae deletion strains, locus YOR265W, strain rbl2, hits give low values 0.993 | S. cerevisiae deletion strains, locus YOR270C, strain vph1, hits give low values 0.953 | S. cerevisiae deletion strains, locus YOR290C, strain snf2, hits give low values 0.983 | S. cerevisiae deletion strains, locus YOR316C, strain cot1, hits give low values 1 | S. cerevisiae deletion strains, locus YPL051W, strain arl3, hits give low values 0.95 | S. cerevisiae deletion strains, locus YPL055C, strain LGE1, hits give low values 1 | S. cerevisiae deletion strains, locus YPL078C, strain atp4, hits give low values 0.968 | S. cerevisiae deletion strains, locus YPL106C, strain sse1, hits give low values 0.96 | S. cerevisiae deletion strains, locus YPL240C, strain hsp82, hits give low values 0.982 | S. cerevisiae deletion strains, locus YPL241C, strain CIN2, hits give low values 1.01 | S. cerevisiae deletion strains, locus YPL256C, strain CLN2, hits give low values 1.05 | S. cerevisiae deletion strains, locus YPR119W, strain clb2, hits give low values 0.998 | S. cerevisiae deletion strains, locus YPR141C, strain kar3, hits give low values 1.01 | S. cerevisiae deletion strains, locus YPR167C, strain met16, hits give low values 1.01 | S. cerevisiae deletion strains, strain wtn01, hits give low values 0.955 | S. cerevisiae strains, strain wild type, hits give low values 1
